Source: PubChem BioAssay (EPA / NIEHS)
Active and inactive are the calls of the source. The calls were made as follows: active = hit-call score of the fitted dose curve at least 0.9, where 1 is the maximum; inactive = score below 0.9.

Key:
[1] = read-out: Thrombomodulin, THBD (gene 7056); assay: BSK_CASM3C_Thrombomodulin: BioMAP Diversity Plus: CASM3C Assay for Thrombomodulin Biomarker Activity (AID 2283051); settings: primary human coronary artery smooth muscle cells; actives raise or lower the signal;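 also: thrombomodulin protein level measured by ELISA 24 h after dosing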
[2] = read-out: Tissue Factor, F3 (gene 2152); assay: BSK_CASM3C_TissueFactor: BioMAP Diversity Plus: CASM3C Assay for Tissue Factor Biomarker Activity (AID 2283052); settings: primary human coronary artery smooth muscle cells; actives raise or lower the signal;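 also: cell surface tissue factor protein level read by ELISA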
[3] = read-out: Interferon-gamma inducible Protein 10 (IP10), CXCL10 (gene 3627); assay: BSK_hDFCGF_IP10: BioMAP Diversity Plus: hDFCGF Assay for Interferon-gamma inducible Protein 10 (IP10) Biomarker Activity (AID 2283053); settings: primary human foreskin fibroblasts; actives raise or lower the signal
Method in brief: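 Primary foreskin fibroblasts, human; 24 h compound exposure; IP-10 by ELISA; bidirectional fit vs DMSO.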

[4] = read-out: Urokinase-type plasminogen activator receptor (uPAR), PLAUR (gene 5329); assay: BSK_CASM3C_uPAR: BioMAP Diversity Plus: CASM3C Assay for Urokinase-type plasminogen activator receptor (uPAR) Biomarker Activity (AID 2283054); settings: primary human coronary artery smooth muscle cells; actives raise or lower the signal;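 also: cell-surface uPAR protein level quantified by ELISA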
[5] = read-out: Vascular cell adhesion molecule 1 (VCAM1), VCAM1 (gene 7412); assay: BSK_CASM3C_VCAM1: BioMAP Diversity Plus: CASM3C Assay for Vascular cell adhesion molecule 1 (VCAM1) Biomarker Activity (AID 2283055); settings: primary human coronary artery smooth muscle cells; actives raise or lower the signal;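 also: VCAM-1 protein level quantified by ELISA on the cells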
[6] = read-out: Collagen III, COL3A1 (gene 1281); assay: BSK_hDFCGF_CollagenIII: BioMAP Diversity Plus: hDFCGF Assay for Collagen III Biomarker Activity (AID 2283056); settings: primary human foreskin fibroblasts; actives raise or lower the signal
Method in brief: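 hDFCGF primary human dermal fibroblasts; 24 h chemical exposure; collagen III by ELISA; bidirectional curve fit vs DMSO baseline (gain or loss of signal).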

[7] = read-out: Epidermal growth factor receptor (EGFR), EGFR (gene 1956); assay: BSK_hDFCGF_EGFR: BioMAP Diversity Plus: hDFCGF Assay for Epidermal growth factor receptor (EGFR) Biomarker Activity (AID 2283057); settings: primary human foreskin fibroblasts; actives raise or lower the signal
Method in brief: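 hDFCGF system, primary human foreskin fibroblasts; compound 24 h; EGFR measured by ELISA; DMSO = negative control/baseline; bidirectional fitting.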

[8] = read-out: Interleukin-8 (IL8), CXCL8 (gene 3576); assay: BSK_hDFCGF_IL8: BioMAP Diversity Plus: hDFCGF Assay for Interleukin-8 (IL8) Biomarker Activity (AID 2283058); settings: primary human foreskin fibroblasts; actives raise or lower the signal
Method in brief: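 ELISA read-out of IL-8 from primary human foreskin fibroblast cultures taken 24 h after dosing; values are bidirectional fits relative to DMSO vehicle.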

[9] = BSK_hDFCGF_Proliferation: Cell Proliferation Assessment in the BioMAP Diversity Plus: hDFCGF Assay (AID 2283059); settings: primary human foreskin fibroblasts;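 also: curves fitted for both rise and fall of signal versus DMSO baseline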
Method in brief: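 Primary human foreskin fibroblasts, sub-confluent; […]; 10% TCA fix, 0.1% SRB stain, A560 total protein. Gain/loss fitted bidirectionally vs DMSO control.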

[10] = read-out: Macrophage colony-stimulating factor (MCSF), CSF1 (gene 1435); assay: BSK_hDFCGF_MCSF: BioMAP Diversity Plus: hDFCGF Assay for Macrophage colony-stimulating factor (MCSF) Biomarker Activity (AID 2283060); settings: primary human foreskin fibroblasts; actives raise or lower the signal
Method in brief: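 ELISA read-out of M-CSF in human dermal foreskin fibroblast cultures, 24 h after chemical dosing; gain or loss of signal fitted bidirectionally relative to DMSO baseline.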

In the case of CCN(CC)N=O, the outcome [1] is reported as “inactive”, the outcome [2] is reported as “inactive” and the outcome [3] is reported as “inactive”. The outcome [4] was “inactive”, the outcome [5] was “inactive” and the outcome [6] was “inactive”. The outcome [7] was “inactive”, the outcome [8] was “inactive” and the outcome [9] was “inactive”. The outcome [10] was “inactive”.
With CC(C)(OOC(C)(C)c1ccccc1)c1ccccc1 the AC50 [1] was 32.1 µM (active), the AC50 [2] was 20 µM (active) and the AC50 [3] was 37.9 µM (active). For the same compound, the outcome [4] was “inactive”, the outcome [5] was “inactive” and the outcome [7] was “inactive”. The AC50 [8] was 36.2 µM (active), the AC50 [9] was 14.9 µM (active) and the outcome [10] was “inactive”.
For Cc1ccc(N)cc1, the outcome [1] was “inactive”, the outcome [2] was “inactive” and the outcome [3] was “inactive”. For the same compound, the outcome [4] was “inactive”, the outcome [5] was “inactive” and the outcome [6] was “inactive”. For the same compound, the outcome [7] was “inactive”, the outcome [8] was “inactive” and the outcome [9] was “inactive”. The outcome [10] was “inactive”.
For C1=Cc2cccc3cccc1c23, the outcome [1] was “inactive”, the outcome [2] was “inactive” and the outcome [3] was “inactive”. The outcome [4] was “inactive”, the outcome [5] was “inactive” and the outcome [6] was “inactive”. For the same compound, the outcome [7] was “inactive”, the outcome [8] was “inactive” and the outcome [9] was “inactive”. For the same compound, the outcome [10] was “inactive”.
For O=[N+]([O-])C(Br)(CO)CO, the AC50 [1] was 24.7 µM (active), the outcome [2] was “inactive” and the AC50 [3] was 28.5 µM (active). The outcome [4] was “inactive”, the AC50 [5] was 28.1 µM (active) and the AC50 [6] was 36.7 µM (active). The AC50 [7] was 36.4 µM (active), the AC50 [8] was 37.2 µM (active) and the AC50 [9] was 2.66 µM (active). For the same compound, the AC50 [10] was 26.6 µM (active).
For C[C@]12C=CC3=C4CCC(=O)C=C4CC[C@H]3[C@@H]1CC[C@@H]2O, the outcome [1] was “inactive”, the outcome [2] was “inactive” and the outcome [3] was “inactive”. For the same compound, the outcome [4] was “inactive”, the outcome [5] was “inactive” and the outcome [7] was “inactive”. The outcome [8] was “inactive”, the outcome [9] was “inactive” and the outcome [10] was “inactive”.
With CN(C)c1ccc(C(=O)c2ccc(N(C)C)cc2)cc1 the outcome [1] was “inactive”, the outcome [2] was “inactive” and the outcome [3] was “inactive”. The outcome [4] was “inactive”, the outcome [5] was “inactive” and the outcome [6] was “inactive”. For the same compound, the outcome [7] was “inactive”, the outcome [8] was “inactive” and the AC50 [9] was 1.56 µM (active). The outcome [10] was “inactive”.
In the case of COC(=O)c1ccccc1N, the outcome [1] is reported as “inactive”, the outcome [2] is reported as “inactive” and the outcome [3] is reported as “inactive”. The outcome [4] was “inactive”, the outcome [5] was “inactive” and the outcome [6] was “inactive”. The outcome [7] was “inactive”, the outcome [8] was “inactive” and the outcome [9] was “inactive”. The outcome [10] was “inactive”.
With Nc1ccc(Oc2ccc(N)cc2)cc1 the outcome [1] was “inactive”, the outcome [2] was “inactive” and the outcome [3] was “inactive”. The outcome [4] was “inactive”, the outcome [5] was “inactive” and the outcome [7] was “inactive”. For the same compound, the outcome [8] was “inactive”, the AC50 [9] was 4.11 µM (active) and the outcome [10] was “inactive”.
With ClC1=C(Cl)[C@]2(Cl)[C@H]3[C@H]([C@@H]4C=C[C@H]3C4)[C@@]1(Cl)C2(Cl)Cl the outcome [1] was “inactive”, the outcome [2] was “inactive” and the AC50 [3] was 19.3 µM (active). For the same compound, the AC50 [4] was 32 µM (active), the AC50 [5] was 38.9 µM (active) and the AC50 [6] was 13.7 µM (active). The outcome [7] was “inactive”, the AC50 [8] was 31.3 µM (active) and the AC50 [9] was 5.71 µM (active). The AC50 [10] was 16.3 µM (active).
For Cc1ccc(N=C=O)cc1N=C=O, the outcome [1] was “inactive”, the outcome [2] was “inactive” and the outcome [3] was “inactive”. For the same compound, the outcome [4] was “inactive”, the outcome [5] was “inactive” and the outcome [7] was “inactive”. For the same compound, the outcome [8] was “inactive”, the outcome [9] was “inactive” and the outcome [10] was “inactive”.
In the case of c1ccc2c(c1)oc1ccccc12, the outcome [1] is reported as “inactive”, the outcome [2] is reported as “inactive” and the outcome [3] is reported as “inactive”. The outcome [4] was “inactive”, the outcome [5] was “inactive” and the outcome [7] was “inactive”. For the same compound, the outcome [8] was “inactive”, the outcome [9] was “inactive” and the outcome [10] was “inactive”.
In the case of CN(C)C(=O)Nc1ccc(Cl)cc1, the outcome [1] is reported as “inactive”, the outcome [2] is reported as “inactive” and the outcome [3] is reported as “inactive”. For the same compound, the outcome [4] was “inactive”, the outcome [5] was “inactive” and the outcome [7] was “inactive”. The outcome [8] was “inactive”, the outcome [9] was “inactive” and the outcome [10] was “inactive”.
In the case of [Cl-].[Cl-].[Hg+2], the AC50 [1] is reported as 5.21 µM (active), the AC50 [2] is reported as 32.6 µM (active) and the AC50 [3] is reported as 11.5 µM (active). The AC50 [4] was 34.4 µM (active), the AC50 [5] was 26.5 µM (active) and the AC50 [6] was 11.6 µM (active). The outcome [7] was “inactive”, the AC50 [8] was 13.6 µM (active) and the AC50 [9] was 4.83 µM (active). The AC50 [10] was 10.7 µM (active).
In the case of Cn1cc(-c2ccccc2)c(=O)c(-c2cccc(C(F)(F)F)c2)c1, the outcome [1] is reported as “inactive”, the outcome [2] is reported as “inactive” and the outcome [3] is reported as “inactive”. The AC50 [4] was 5.18 µM (active), the outcome [5] was “inactive” and the outcome [6] was “inactive”. The outcome [7] was “inactive”, the outcome [8] was “inactive” and the outcome [9] was “inactive”. The outcome [10] was “inactive”.
For Nc1ccc([N+](=O)[O-])cc1, the outcome [1] was “inactive”, the outcome [2] was “inactive” and the outcome [3] was “inactive”. The outcome [4] was “inactive”, the outcome [5] was “inactive” and the outcome [7] was “inactive”. For the same compound, the outcome [8] was “inactive”, the AC50 [9] was 20 µM (active) and the outcome [10] was “inactive”.
In the case of O=C(Oc1ccc(Br)cc1)N1CCN2CCC1CC2, the outcome [1] is reported as “inactive”, the outcome [2] is reported as “inactive” and the outcome [3] is reported as “inactive”. The outcome [4] was “inactive”, the outcome [5] was “inactive” and the outcome [7] was “inactive”. For the same compound, the outcome [8] was “inactive”, the outcome [9] was “inactive” and the outcome [10] was “inactive”.
In the case of CC(C)(O)c1cnn2c(-c3ccc(F)c(-c4c(F)cccc4C#N)c3)cnc2n1, the outcome [1] is reported as “inactive”, the outcome [2] is reported as “inactive” and the outcome [3] is reported as “inactive”. For the same compound, the outcome [4] was “inactive”, the outcome [5] was “inactive” and the outcome [7] was “inactive”. The outcome [8] was “inactive”, the outcome [9] was “inactive” and the outcome [10] was “inactive”.
For CCCCC(CC)COC(=O)c1ccc(C(=O)OCC(CC)CCCC)c(C(=O)OCC(CC)CCCC)c1 (stereo not drawn), the outcome [1] was “inactive”, the outcome [2] was “inactive” and the outcome [3] was “inactive”. For the same compound, the outcome [4] was “inactive”, the outcome [5] was “inactive” and the outcome [7] was “inactive”. The outcome [8] was “inactive”, the outcome [9] was “inactive” and the outcome [10] was “inactive”.
In the case of CCCCCCCCOC(=O)c1ccc(C(=O)OCCCCCCCC)c(C(=O)OCCCCCCCC)c1, the outcome [1] is reported as “inactive”, the outcome [2] is reported as “inactive” and the outcome [3] is reported as “inactive”. The outcome [4] was “inactive”, the outcome [5] was “inactive” and the outcome [7] was “inactive”. The outcome [8] was “inactive”, the outcome [9] was “inactive” and the outcome [10] was “inactive”.
In the case of CCOC(=O)[C@]1(c2ccccc2)Oc2ccccc2[C@@H]1N, the outcome [1] is reported as “inactive”, the outcome [2] is reported as “inactive” and the AC50 [3] is reported as 36.6 µM (active). For the same compound, the outcome [4] was “inactive”, the outcome [5] was “inactive” and the outcome [7] was “inactive”. For the same compound, the AC50 [8] was 32.2 µM (active), the AC50 [9] was 17.8 µM (active) and the AC50 [10] was 28.4 µM (active).
